The supplement of paper PMC6089552
About 300 (9.4%) of roughly 3,200 compounds showed activity. This excerpt belongs to a sample that is enriched for actives.

System: A673/TR/shEF
Assay: cell viability (LOESS-normalised, relative to median of negative controls) (log2 ratio); higher = more viable cells (less compound effect), active = hit call of the paper (over 3 MAD below the median)
Details: treatment time: 72 h
Outline: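 Viability of A673/TR/shEF Ewing sarcoma cells was determined by CellTiter-Glo luminescence. The cells, at 1,500 per well in 384-well plates, were grown with or without doxycycline from 24 h before compound addition to switch on EWS-FLI1 shRNA knockdown, then exposed for three days to library compounds at two or more concentrations or to DMSO controls. Signals were LOESS-corrected plate by plate, normalised to the negative-control median and log2-transformed.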

[1] = 0.25 µM, library screen: screen2, EWS-FLI1 expression: high (no doxycycline)
[2] = 0.25 µM, library screen: screen2, EWS-FLI1 expression: low (doxycycline-induced shRNA knockdown)
[3] = 2.5 µM, library screen: screen2, EWS-FLI1 expression: high (no doxycycline)
[4] = 2.5 µM, library screen: screen2, EWS-FLI1 expression: low (doxycycline-induced shRNA knockdown)
[5] = 0.025 µM, library screen: screen1, EWS-FLI1 expression: high (no doxycycline)
[6] = 0.025 µM, library screen: screen1, EWS-FLI1 expression: low (doxycycline-induced shRNA knockdown)
[7] = 0.25 µM, library screen: screen1, EWS-FLI1 expression: high (no doxycycline)
[8] = 0.25 µM, library screen: screen1, EWS-FLI1 expression: low (doxycycline-induced shRNA knockdown)
[9] = 2.5 µM, library screen: screen1, EWS-FLI1 expression: high (no doxycycline)
[10] = 2.5 µM, library screen: screen1, EWS-FLI1 expression: low (doxycycline-induced shRNA knockdown)
[11] = 25 µM, library screen: screen1, EWS-FLI1 expression: high (no doxycycline)
[12] = 25 µM, library screen: screen1, EWS-FLI1 expression: low (doxycycline-induced shRNA knockdown)
[13] = 0.025 µM, library screen: screen2, EWS-FLI1 expression: high (no doxycycline)
[14] = 0.025 µM, library screen: screen2, EWS-FLI1 expression: low (doxycycline-induced shRNA knockdown)
[15] = 25 µM, library screen: screen2, EWS-FLI1 expression: high (no doxycycline)
[16] = 25 µM, library screen: screen2, EWS-FLI1 expression: low (doxycycline-induced shRNA knockdown)

Measured: cell viability (log2)

NC(Cc1cc(O)c(O)cc1O)C(=O)O (centres undefined)
inactive: [1] 0.0775 | [2] 0.133 | [3] 0.0832 | [4] 0.2

CC(=O)c1c(O)c(C)c(O)c(Cc2c(O)c3c(c(C(=O)/C=C/c4ccccc4)c2O)OC(C)(C)C=C3)c1O
active: [11] -0.306
inactive: [5] 0.0285 | [6] 0.0263 | [7] 0.0889 | [8] 0.0306 | [1] 0.209 | [2] 0.109 | [9] 0.055 | [10] -0.0112 | [3] 0.118 | [4] 0.156 | [12] -0.0436

CC(N)Cc1c[nH]c2ccc(O)cc12 (centres undefined)
inactive: [1] 0.112 | [2] 0.067 | [3] 0.123 | [4] 0.0164

COc1ccc(C(c2ccc(OC)cc2)C(Cl)(Cl)Cl)cc1
inactive: [7] 0.0772 | [8] 0.0568 | [9] 0.0994 | [10] 0.0877

ClC1=C(Cl)[C@]2(Cl)[C@H]3[C@H]([C@@H]4C=C[C@H]3C4)[C@@]1(Cl)C2(Cl)Cl
inactive: [7] 0.211 | [8] 0.0643 | [9] 0.0733 | [10] 0.136

CCN(CC)C(=O)N[C@@H]1C[C@@H]2c3cccc4[nH]cc(c34)C[C@H]2N(C)C1
inactive: [1] 0.108 | [2] 0.0251 | [3] 0.215 | [4] -0.0279

CCCCSP(=O)(SCCCC)SCCCC
active: [7] -0.12
inactive: [8] 0.121 | [9] 0.0791 | [10] 0.0846

CCCSP(=O)(OCC)SCCC
inactive: [7] 0.112 | [8] 0.104 | [9] 0.0625 | [10] 0.0939

CC1=C[C@@H]2c3cccc4[nH]cc(c34)C[C@H]2N(C)C1
inactive: [1] 0.126 | [2] 0.0939 | [3] 0.18 | [4] 0.0817

CCOP(=S)(OCC)SCSCC
inactive: [7] 0.102 | [8] -0.0178 | [9] 0.0726 | [10] 0.115

NC1CC1c1ccccc1 (centres undefined)
inactive: [7] 0.107 | [8] 0.128 | [9] 0.188 | [10] 0.0868

COc1ccc2c3c1O[C@H]1[C@@H](O)CCC4[C@@H](C2)N(C)CC[C@@]341 (some centres undefined)
inactive: [7] 0.0725 | [8] 0.0483 | [9] 0.0123 | [10] 0.128

C=CCN1CCC2(C)c3cc(O)ccc3CC1C2C (centres undefined)
inactive: [1] 0.143 | [2] 0.072 | [3] 0.0589 | [4] 0.0707

N#Cc1c(Cl)c(Cl)c(Cl)c(C#N)c1Cl
inactive: [7] -0.0732 | [8] 0.00425 | [10] 0.063
active: [9] -0.219

N#Cc1c(Cl)cccc1Cl
inactive: [7] 0.126 | [8] 0.0183 | [9] 0.084 | [10] 0.0798

CCCCOC(=O)c1ccccc1C(=O)OCc1ccccc1
inactive: [7] 0.109 | [8] 0.0867 | [9] 0.0605 | [10] 0.00546

C[C@@H]1c2cc(O)c(O)cc2CCN1C
inactive: [1] 0.203 | [2] 0.114 | [3] 0.129 | [4] 0.102

C[N+]1(C)C2CC(OC(=O)C(CO)c3ccccc3)CC1C1OC12 (centres undefined)
inactive: [7] 0.0929 | [8] 0.0137 | [9] 0.182 | [10] 0.0439

CC(C)(C)c1cc(C=C(C#N)C#N)cc(C(C)(C)C)c1O
inactive: [5] 0.176 | [6] 0.0512 | [7] 0.092 | [8] 0.0707 | [1] 0.104 | [2] 0.0526 | [10] -0.0795 | [3] 0.0132 | [4] 0.112
active: [9] -1.1 | [11] -3.7 | [12] -2.45

CCC1C2CC3[C@@H]4N(C)c5ccccc5[C@]45CC(C2[C@H]5O)N3[C@@H]1O (some centres undefined)
inactive: [7] 0.014 | [8] -0.00944 | [9] 0.104 | [10] 0.0619

CCC(=O)Nc1ccc(Cl)c(Cl)c1
inactive: [7] 0.114 | [8] -0.0209 | [9] 0.0655 | [10] 0.0703

NCC(=O)c1ccccc1
inactive: [7] 0.0631 | [8] 0.0462 | [9] 0.0615 | [10] -0.00509

CC(=O)[O][Hg][c]1ccccc1
active: [7] -0.557 | [9] -2.86 | [10] -2.46
inactive: [8] -0.147

CCCN1CCCC2Cc3[nH]ncc3CC21 (centres undefined)
inactive: [1] 0.135 | [2] 0.086 | [3] 0.231 | [4] 0.107

C[C@@H]1C[C@@H]([C@H](O)CC2CC(=O)NC(=O)C2)C(=O)[C@@H](C)C1
inactive: [13] 0.156 | [14] 0.119 | [7] 0.141 | [8] 0.0197 | [1] 0.0548 | [2] 0.0334
active: [9] -0.514 | [10] -0.278 | [3] -0.922 | [4] -0.399 | [15] -2.23 | [16] -1.54

COc1ccc(CN2CCN(Cc3cccc(OC)c3)CC2)cc1
inactive: [7] -9.1e-05 | [8] 0.123 | [9] 0.136 | [10] 0.0992

ClC(Cl)=C(c1ccc(Cl)cc1)c1ccc(Cl)cc1
inactive: [7] 0.0882 | [8] 0.047 | [9] 0.0599 | [10] 0.0669

CC[C@H]1CN2CC[C@H]1C[C@@H]2[C@@H](O)c1ccnc2ccc(OC)cc12
inactive: [7] 0.074 | [8] 0.121 | [9] 0.133 | [10] 0.0925

COc1cc(C[C@@H](C)N)c(OC)cc1I
inactive: [1] 0.178 | [2] 0.0876 | [3] 0.142 | [4] 0.145

CCCC1CCCCN1 (centres undefined)
inactive: [7] 0.115 | [8] 0.153 | [9] 0.172 | [10] 0.128

CC(Cc1ccc(O)cc1)NCC(O)c1cc(O)cc(O)c1 (centres undefined)
inactive: [7] 0.143 | [8] 0.0538 | [1] 0.23 | [2] 0.0381 | [9] 0.142 | [10] 0.063 | [3] 0.166 | [4] 0.00325

CCCCCCCCCCCCCC(=O)O[C@@H]1[C@@H](C)[C@@]2(O)[C@@H](C=C(CO)C[C@]3(O)C(=O)C(C)=C[C@@H]23)[C@@H]2C(C)(C)[C@]12OC(C)=O
active: [1] -0.184 | [2] -0.159 | [3] -0.478 | [4] -0.292

Oc1ccc2c3c1O[C@H]1c4[nH]c5ccccc5c4C[C@@]4(O)C(C2)N(CC2CC2)CCC314 (some centres undefined)
inactive: [1] 0.0893 | [2] 0.051 | [3] 0.0722 | [4] 0.0157

C[C@]12CCC3C(CC[C@H]4C[C@H](O)CC[C@]34C)C1CC[C@@H]2C(=O)CO (some centres undefined)
inactive: [1] 0.139 | [2] 0.0931 | [3] 0.0348 | [4] 0.0492

ClC1=C(Cl)C2(Cl)C3C(Cl)C(Cl)CC3C1(Cl)C2(Cl)Cl (centres undefined)
inactive: [7] 0.143 | [8] 0.19 | [9] 0.185 | [10] 0.0908

CC(N)C(O)c1ccc(O)c(O)c1 (centres undefined)
inactive: [7] 0.119 | [8] 0.0592 | [9] 0.146 | [10] 0.151

C#CCN[C@H](C)Cc1ccccc1
inactive: [1] 0.265 | [2] 0.101 | [3] 0.0823 | [4] 0.137

COc1cc2c(cc1OC)[C@H]1C(=O)c3ccc4c(c3O[C@H]1CO2)C[C@@H](C(C)C)O4
active: [7] -1.56 | [8] -0.67 | [9] -2.2 | [10] -0.747

C=C(C)[C@H]1Cc2c(ccc3c(=O)c4c(oc23)COc2cc(OC)c(OC)cc2-4)O1
inactive: [7] 0.0952 | [8] -0.0101 | [9] 0.0848 | [10] -0.0847

COc1cc2c(cc1OC)-c1c(oc3c4c(ccc3c1=O)OC(C(C)C)C4)CO2 (centres undefined)
inactive: [7] 0.0422 | [8] 0.0484 | [9] 0.122 | [10] 0.0221

COc1cc2c(cc1OC)[C@@H]1C(=O)c3ccc4oc(C(C)C)cc4c3O[C@@H]1CO2
active: [9] -0.307
inactive: [7] 0.0223 | [8] 0.0518 | [10] -0.129

C=C(C)[C@H]1Cc2c(ccc3c2O[C@@H]2COc4cc(OC)c(OC)cc4[C@@H]2C3=O)O1
active: [7] -1.71 | [8] -0.663 | [1] -0.962 | [2] -0.539 | [9] -2.87 | [10] -1.24 | [3] -2.41 | [4] -0.955 | [15] -3.79 | [16] -1.03
inactive: [13] 0.0593 | [14] 0.0961

COc1cc2c(cc1OC)C1C(=O)c3ccc(O)c(CC=C(C)C)c3OC1CO2 (centres undefined)
inactive: [7] 0.0263 | [8] 0.0494 | [9] 0.046 | [10] 0.0598

CCOP(=S)(OCC)SCn1c(=O)oc2cc(Cl)ccc21
inactive: [7] 0.0867 | [8] 0.153 | [9] 0.166 | [10] 0.163

CCOCN(C(=O)CCl)c1c(C)cccc1CC
inactive: [7] 0.105 | [8] 0.0121 | [9] 0.0903 | [10] -0.17

CC(=O)O[C@@H]1C2CC[C@@H]3C1(C[C@@H](O)[C@@]1(O)[C@@H](C[C@H](O)C1(C)C)[C@]3(C)O)C[C@@]2(C)O (some centres undefined)
inactive: [7] 0.0646 | [8] 0.00107 | [9] 0.0644 | [10] 0.0594

COc1cc2occc2c2oc(=O)ccc12
inactive: [7] 0.133 | [8] -0.00777 | [9] 0.146 | [10] 0.0199
